Compounds with a hit are over-represented: about 11% of the library has one in this group of screens.
IL-1B inflam inh = inhibitors of inflammasome signaling (IL-1 beta secretion). THP-1 LPS/ATP IL-1B secretion, AlphaLISA, 16 h; active compounds read low. actives 4.7% (n = 360,000). AID 743279. activity change, % at 57.5 µM; in the data active means activity change below about -50%; inconclusive means mostly about -30% to -49%; further: on the % scale 0 is the no-effect control and ±100 the full control effect
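Secreted IL-1B measured by AlphaLISA bead assay after 16 h compound exposure of THP-1 cells; compounds (final up to 57.5 uM) added 1 h before LPS (250 ng/mL) and ATP (1.25 mM) stimulation; lower signal means less secretion.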
RORgamma inh = inhibitors of mouse ROR gamma transcriptional activity; Drosophila S2 Gal4-RORgamma UAS-luciferase reporter, 20 h; Potency, µM (series often up to 53.6 µM), without a hit: at the top dose activity change, negative = inhibition, actives largely listed as inhibitors; P51450; actives 5.4% (n = 310,000); further: potency means the concentration at half of the fitted maximal effect; on the % scale 0 is the no-effect control and ±100 the full control effect; nearly all actives have a fitted effect of over 60% in size
Target sequence (P51450 whole entry, looked up, the tested form may be a part): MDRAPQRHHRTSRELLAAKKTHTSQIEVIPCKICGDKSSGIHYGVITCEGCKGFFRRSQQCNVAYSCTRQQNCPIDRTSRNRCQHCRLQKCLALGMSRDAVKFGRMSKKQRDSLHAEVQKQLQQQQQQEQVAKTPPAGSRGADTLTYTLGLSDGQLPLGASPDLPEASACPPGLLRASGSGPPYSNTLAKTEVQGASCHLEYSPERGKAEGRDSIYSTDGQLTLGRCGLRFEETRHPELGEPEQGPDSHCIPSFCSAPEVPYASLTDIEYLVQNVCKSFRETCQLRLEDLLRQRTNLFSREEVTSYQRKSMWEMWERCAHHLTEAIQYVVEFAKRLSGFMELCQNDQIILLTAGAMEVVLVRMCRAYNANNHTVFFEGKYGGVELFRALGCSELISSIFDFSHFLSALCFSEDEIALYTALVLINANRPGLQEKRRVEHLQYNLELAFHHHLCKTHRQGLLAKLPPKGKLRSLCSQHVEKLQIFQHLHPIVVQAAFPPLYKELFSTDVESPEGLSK
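In this cell-based reporter format, copper sulfate (700 uM final) drives Gal4–ROR gamma fusion expression from a metallothionein promoter in Drosophila Schneider cells; compounds preincubated 1 hr, reporter read after 20 hr at ambient temperature.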
Gal4-VP16 FLuc = inhibits Gal4-VP16 luciferase reporter, ROR gamma counter-screen | Drosophila S2 Gal4-VP16 UAS-luciferase, luminescence, 20 h | Potency, µM (highest dose often 53.6 µM), inactives show at the top dose activity, negative = inhibition, actives largely listed as inhibitors | actives 3.5% (n = 310,000);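 further: Gal4-VP16 expression switched on by copper sulfate through the metallothionein promoter; potency means the concentration at half of the fitted maximal effect; on the % scale 0 is the no-effect control and ±100 the full control effect; nearly all actives have a fitted effect of over 50% in size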
MCF10A rereplic = DNA re-replication induction in MCF 10a cells | actives 2.9% (n = 350,000) | Potency, µM (series often up to 46.1 µM), inactives show at the highest dose activity, positive = re-replication, most hits filed as activators | AID 624296 | MCF 10A DNA re-replication, Hoechst nuclear intensity, 48 h; further: potency means the concentration at half of the fitted maximal effect; % of control where 0% means no effect; nearly all actives have a fitted effect of over 50% in size
SW480 rereplic = induces DNA re-replication in SW480 colon adenocarcinoma cells; SW480 DNA re-replication, Hoechst DNA content imaging, 48 h; Potency, µM (titrated, usually from 46.1 µM), for inactives: at the top dose re-replication activation, usual class: activators; actives 1.8% (n = 340,000); further: potency means the concentration at half of the fitted maximal effect; % of control where 0% means no effect; nearly all actives have a fitted effect of over 55% in size
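First, 250 cells per well were seeded. Next, compound or vehicle (23 nL) was pinned in, plates sat 48 hr at 37 C. Finally Hoechst was added for 40 min before fluorescence scanning.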
An asterisk follows results filed as active; u = inconclusive; x = not tested or not shown; [ ] = remark or other dose. Unless noted, the call rests on the fitted dose curve; in most records, active means well fitted curve in the direction sought with a large enough effect; inconclusive means small, poorly fitted or top-dose-only effect, or another doubt; inactive means no such curve, though single readings can be large; an effect the other way counts as inactive or inconclusive.

SMILES	IL-1B inflam inh	RORgamma inh	Gal4-VP16 FLuc	MCF10A rereplic	SW480 rereplic
CCn1c2ccccc2c2cc(/C=N/O)ccc21	-12.4	-21.0%	-7.3%	2.0%	4.11µM*
Cc1cccc(C)c1NC(=O)Nc1nc(C(N)c2ccccc2Cl)cs1 (configuration not stated)	-19.4	x	x	x	x
CC1CCc2c(sc(NC(=O)c3ccc(-c4ccccc4[N+](=O)[O-])o3)c2C#N)C1 (configuration not stated)	-63.1*	27.3%	-9.5%	1.5%	10.2%
Cc1ccc(-n2nc3c(=O)n(CC(=O)NCCc4ccc(Cl)cc4)nc(C)c3c2C)cc1	-7.6	44.2%	12.6µM*	1.8%	-0.5%
NNC(=S)NCc1ccco1	3.8	7.08µM*	u	8.0%	0.9%
COc1ccc(OC)c(NC(=O)NNC(=O)CCCOc2ccc(Cl)cc2C)c1	-55.3*	23.2%	-4.4%	0.1%	-0.4%
COc1ccc(-n2c(CCc3ccccc3)n[nH]c2=S)cc1	23.7	5.01µM*	-24.1%	-0.6%	6.2%
CCOC(=O)COc1cc(N)c(Cl)cc1Cl	-53.4*	-6.7%	-8.4%	6.51µM*	-2.1%
C=CCN(c1ccccc1OC)S(=O)(=O)c1cccc(C(=O)OCC(=O)c2c(N)n(C)c(=O)n(C)c2=O)c1	6.4	x	x	19.5%	1.1%
Cc1cccc(C(=O)N2CCN(CCNC(=O)C(=O)Nc3ccc(F)cc3)CC2)c1	-11.9	1.0%	17.8%	0.7%	0.6%
CC1(C(=O)NCc2cccs2)CCN1C(=O)Cc1cccc2ccccc12 (configuration not stated)	-4.4	x	x	x	x
CCn1nc(NC(=O)c2ccccc2)c2cc3cccc(C)c3nc21	u	-8.5%	3.4%	6.51µM*	11.6µM*
O=C(NC1=NCCS1)c1cc(Cl)ccc1Cl	-15.5	x	x	-0.1%	-33.0%
CC(=O)c1ccc(NC(=S)N2CCC(Cc3ccccc3)CC2)cc1	-79.1*	20.1%	-3.5%	25.3%	-13.3%
CC(N)c1csc(NC(=O)Nc2cccc(C(F)(F)F)c2)n1 (configuration not stated)	-102.2*	x	x	x	x
Cn1c(=O)n(C)c2cc(S(=O)(=O)N3CCOCC3)ccc21	3.2	-0.7%	5.9%	-0.6%	-2.9%
COc1cc(NC(=S)NC(=O)c2cccs2)ccc1NC(=O)C(C)C	-11.8	12.6µM*	u	9.1%	5.0%
Cc1ccc(C)c(NC(=O)CN(C)C(=O)c2ccccc2OCc2ccc(Cl)cc2)c1	-67.8*	x	x	u	-0.4%
Cc1[nH]nc2c1C(c1cn[nH]c1-c1ccc(F)cc1)C(C#N)=C(N)O2 (configuration not stated)	-80.4*	0.1%	-6.1%	u	-2.1%
CCOC(=O)c1cc2sccc2n1CCCN1C(=O)c2ccccc2C1=O	6.9	u	u	20.6µM*	9.5%
Cc1ccc(S(=O)(=O)N2CCOC2CNC(=O)C(=O)NCc2ccc3c(c2)OCO3)cc1 (configuration not stated)	-20.9	24.3%	-18.4%	7.6%	1.0%
Cc1ccc(CN(Cc2ccco2)C(=S)Nc2ccccc2C)cc1	10.4	u	-71.5%	11.9%	18.8%
CN1CCN(S(=O)(=O)c2cccc(C(=O)Nc3ccccc3N3CCCCC3)c2)CC1	-12.8	x	x	u	-5.1%
Cc1nn2c(Nc3ccccc3)c3c(nc2c1-c1ccccc1)CCC3	16.0	2.82µM*	5.01µM*	u	-1.4%
CC(NC(=O)c1ccc(C(=O)c2ccccc2)cc1)c1ccc(S(N)(=O)=O)cc1 (configuration not stated)	-52.3*	x	x	16.1%	u
SMILES	IL-1B inflam inh	RORgamma inh	Gal4-VP16 FLuc	MCF10A rereplic	SW480 rereplic
C[C@H]1C(=O)N(S(=O)(=O)c2ccc([N+](=O)[O-])cc2)[C@H]1c1ccc(F)cc1	x	-2.2%	0.7%	x	x
CCCn1c(CNC(=O)c2cccs2)nc2ccccc21	10.8	u	-2.4%	13.2%	-17.3%
CN(C)c1ccc(/C=C/C(=O)c2cccc(Br)c2)cc1	u	23.3%	1.2%	16.4µM*	u
COc1ccc(C(CCN(Cc2ccc(OC)c(OC)c2)C(C)=O)c2ccccc2)cc1 (configuration not stated)	u	u	u	u	-154.1%
O=C(COC(=O)COc1ccccc1)NC12CC3CC(CC(C3)C1)C2	-10.0	x	x	-3.7%	-2.3%
CCCC(=O)NC(c1ccc(OC)c(OC)c1)c1cc(Cl)c2cccnc2c1O (configuration not stated)	101.3	2.82µM*	5.01µM*	8.2µM*	1.84µM*
CC1=CC(=O)C(C(C)C)=C/C1=C(\c1cc(C(C)C)c(OP(=O)(O)O)cc1C)c1ccccc1C(=O)O	24.6	1.0%	-1.0%	20.6µM*	u
S=C(NCc1ccccc1)NCc1ccco1	-13.9	11.2µM*	u	4.8%	3.0%
CC1=C(C(=O)N(C(C)C)C(C)C)CC(CC(=O)NC2CCCCC2)C(=O)N1Cc1ccc(F)cc1 (configuration not stated)	-17.7	x	x	x	x
Oc1ccccc1C=NNc1nc2ccccc2s1	u	x	x	-7.7%	u
COc1ccc(/C=C/C(=O)N(C(C)C)C(C)C)cc1Br	-26.0	5.4%	-5.9%[0.365 µM]	13.0%	1.5%
CN(C)/N=N/c1nc[nH]c1C(N)=O	x	-12.7%	4.0%	u	2.6%
COc1ccccc1N1CCN(S(=O)(=O)c2ccc3c(c2)NC(=O)C(C)C(=O)N3)CC1 (configuration not stated)	29.4	4.4%	-0.4%	9.3%	14.3%
O=C(NN=Cc1cc(Br)c(O)c(Br)c1)c1ccccc1NS(=O)(=O)c1cccs1	25.6	x	x	20.3%	7.9%
Cc1cccc(CN2CC34C=CC(CC3S2(=O)=O)O4)c1 (configuration not stated)	x	33.0%	u	x	x
C(=N\Nc1nncc2ccccc12)/c1ccccn1	149.7	1.41µM*	3.55µM*	u	2.59µM*
CCOc1ccc(-n2nc3c(=O)n(CCN4CCCCC4)nc(C)c3c2C)cc1	-7.9	-0.8%	2.6%	-0.3%	23.1µM*
CN1CCOc2c1cnn(CCO)c2=O	20.2	x	x	x	x
CCOC(=O)c1c(C)nc2c(C#N)cnn2c1C	-13.1	-14.5%	2.8%	-14.7%	3.6%
COc1ccc(C(=O)OCC(=O)N2CCCCCC2)cc1S(=O)(=O)N1CCOCC1	12.2	x	x	-1.5%	-1.8%
Cc1n[nH]c(=O)c2c(NC(=O)CSc3nn(-c4ccccc4)c(=S)s3)oc(C)c12	12.4	x	x	12.8%	-15.0%
N#Cc1cc2c(=O)n3ccccc3nc2n(CCCn2ccnc2)c1=N	u	12.2%	-7.2%	9.2µM*	14.6µM*
Cc1ccc(Nc2c(-c3ccc(N4CCOCC4)cc3)nc3ncccn23)cc1C	u	-1.9%	-8.3%	u	23.1µM*
O=C(O)c1ccc(S(=O)(=O)N[C@H](Cc2ccc(C(F)(F)F)cc2)C(=O)O)cc1	x	6.7%	4.1%	x	x

Source: PubChem
